# Data as given in publication PMC10726135, “HNF4α isoforms regulate the circadian balance between carbohydrate and lipid metabolism in the liver”.
# In all, about 18,000 sequences were measured (“log2 normalized intensity”: median about 0.39, highest 2% from about 6.6 on). For the sample, the highest values were picked, then their nearest neighbours and some sequences at random.
# Target: T1, HNF4alpha2 (COS-7 nuclear extract) (Homo sapiens, UniProt P41235 1-474)
# T1 sequence: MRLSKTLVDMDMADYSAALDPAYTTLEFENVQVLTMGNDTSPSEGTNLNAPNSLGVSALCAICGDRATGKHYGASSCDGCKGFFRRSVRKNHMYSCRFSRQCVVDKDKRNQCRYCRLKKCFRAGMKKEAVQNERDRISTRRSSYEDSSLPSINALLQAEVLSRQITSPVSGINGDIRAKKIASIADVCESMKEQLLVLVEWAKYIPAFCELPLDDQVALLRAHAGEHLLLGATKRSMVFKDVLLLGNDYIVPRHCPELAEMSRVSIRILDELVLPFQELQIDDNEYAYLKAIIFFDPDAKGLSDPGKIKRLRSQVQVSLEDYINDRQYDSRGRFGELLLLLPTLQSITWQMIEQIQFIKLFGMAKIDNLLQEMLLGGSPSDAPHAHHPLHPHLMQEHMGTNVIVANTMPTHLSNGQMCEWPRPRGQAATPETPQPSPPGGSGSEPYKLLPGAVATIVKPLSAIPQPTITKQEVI
# Assay: protein-binding microarray; COS-7 nuclear extract on double-stranded Agilent 4x180k PBM; binding buffer, salt, pH and temperature not given in the material; high values mean tight binding
# Settings: chain copies: 2; label: 3' end of strand 1 on the slide; dsDNA, one strand shown
# Procedure, shortened: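 Nuclear extracts from COS-7 cells expressing a transiently transfected human HNF4α isoform were put on a custom Agilent SurePrint G3 4x180k array carrying ~44,000 double-stranded ~60-nt test sequences in quadruplicate. Imaging used an Agilent G2565CA scanner at 2-µm resolution. Binding signal is the background-corrected, normalized gProcessedSignal from Agilent software.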
row,Sequence,binding signal [log2 normalized intensity]
1,CCCTCCTCCTTTTTTTCCCCTCCCTCAGCTGCCTAGGGAGATTAGAGTATCGGTCGA,3.64
2,CGGTGAGGGATTGTTTAGGTACAAAGTCCAGCCTAGGGAGATTAGAGTATCGGTCGA,8.35
3,ATCTCAAATAGCTGGGTCTCACTCTGACCCGCCTAGGGAGATTAGAGTATCGGTCGA,3.32
4,GGGGAGGGCATGGACTTTGGAATTAAGGAGGCCTAGGGAGATTAGAGTATCGGTCGA,5.45
5,AAAAGTGACCTTTGCTCCAGTTCCCAATAAGCCTAGGGAGATTAGAGTATCGGTCGA,5.9
6,CCTTGGATCTCCTGCACCTGAACTTTGCTCGCCTAGGGAGATTAGAGTATCGGTCGA,6.35
7,GTGTGACCTTTGCCTTCTTGACATCTCTCTGCCTAGGGAGATTAGAGTATCGGTCGA,4.43
8,GTCAAGTAGAGACCTGTCTTCCTGGTGACCGCCTAGGGAGATTAGAGTATCGGTCGA,2.19
9,TTCTCCAGGAAGTTCAGGCCTCGGCTTCATGCCTAGGGAGATTAGAGTATCGGTCGA,-0.98
10,AGATCATCCTGCAGTTCCTGATCTTTGACCGCCTAGGGAGATTAGAGTATCGGTCGA,7.04
11,GGCAGATATGAAAGAGCCATGGACTGCTGAGCCTAGGGAGATTAGAGTATCGGTCGA,-0.302
12,TTTTTGGCCTTTACCCCTTGAGTTTGAACTGCCTAGGGAGATTAGAGTATCGGTCGA,3.59
13,GCAAGCTTGACCTTTGATCCAGGCTCAGTGGCCTAGGGAGATTAGAGTATCGGTCGA,7.48
14,CAGTTGACCTTTGAACACCACAAGTTTGAAGCCTAGGGAGATTAGAGTATCGGTCGA,6.31
15,CCCACCCCCACGCCCCCCAGCGGAAGTCCAGCCTAGGGAGATTAGAGTATCGGTCGA,6.97
16,CTTCAAAGGTCGTGTGCTTATCACATCTATGCCTAGGGAGATTAGAGTATCGGTCGA,1.12
17,TTCCAGAGCCTTCAAAGGAAAGCAGGTGTTGCCTAGGGAGATTAGAGTATCGGTCGA,0.55
18,TATCTTGTGACCTTTGACTCATTATCCCCCGCCTAGGGAGATTAGAGTATCGGTCGA,6.24
19,TGGGCCCCACAGTGCATCTGATAAGGTTGTGCCTAGGGAGATTAGAGTATCGGTCGA,0.921
20,GACCTTTGGACTTGATAGAGTTTAAGTCTTGCCTAGGGAGATTAGAGTATCGGTCGA,6.99

row,Sequence,binding signal [log2 normalized intensity]
1,GTTGAGGAGTTTGTACTTTATCCTACAAGGGCCTAGGGAGATTAGAGTATCGGTCGA,2.25
2,CTGAACTTTAAACTGGTGTGTCTTGCCTTTGCCTAGGGAGATTAGAGTATCGGTCGA,2.06
3,CCCCCTTTTGCTTTCCGTTAGGCTACAGTGGCCTAGGGAGATTAGAGTATCGGTCGA,1.03
4,AAGTCCAGTCTTATCTGAGACTCAAGGCAAGCCTAGGGAGATTAGAGTATCGGTCGA,-0.968
5,ACCTCCTGGGCCCAAGTGCTCCTCCCCATCGCCTAGGGAGATTAGAGTATCGGTCGA,3.37
6,TGAGTAGTGTACGTTGTACCCCACAGGTATGCCTAGGGAGATTAGAGTATCGGTCGA,2.94
7,ATCCTTATCTTGTAGAAAAGTGCATGGATTGCCTAGGGAGATTAGAGTATCGGTCGA,0.836
8,TGGGAGACATTCCTTCAGCGTGAACTTTGAGCCTAGGGAGATTAGAGTATCGGTCGA,6.72
9,ACTGCTTACCCTGCAGTGTGACCTTTGCCTGCCTAGGGAGATTAGAGTATCGGTCGA,7.83
10,ATGCTGGTCTCCTTGCCCCACCCCCCACCCGCCTAGGGAGATTAGAGTATCGGTCGA,7.6
11,TCTAAGACCCATCCCTCAGGGTCCATATCCGCCTAGGGAGATTAGAGTATCGGTCGA,2.84
12,TCCCCACCCCCAACTTCCCCAACCCTTGCAGCCTAGGGAGATTAGAGTATCGGTCGA,6.3
13,GAGTGGACTTTGGCTTATGCAAATGTTATGGCCTAGGGAGATTAGAGTATCGGTCGA,4.25
14,ACACTGCCATTTAAAAGTTTCCCTTGATCAGCCTAGGGAGATTAGAGTATCGGTCGA,0.876
15,GGTGTGAGAGGGCAAAGGTCACAGCATTAGGCCTAGGGAGATTAGAGTATCGGTCGA,6.76
16,CTTATCTTTGACCTTACCAGCCCACTCTTAGCCTAGGGAGATTAGAGTATCGGTCGA,1.9
17,GTCACCACCTTTTTTGGCCTTTACCCCTTGGCCTAGGGAGATTAGAGTATCGGTCGA,4.8
18,TAGGTATGCCCCATGGTAAGAACTACAGTTGCCTAGGGAGATTAGAGTATCGGTCGA,0.881
19,TAAGAGCTATCAATGACCCATGTTTGCCCTGCCTAGGGAGATTAGAGTATCGGTCGA,3
20,GACCTTTGAACACCACAAGTTTGAACTGCAGCCTAGGGAGATTAGAGTATCGGTCGA,5.05

row,Sequence,binding signal [log2 normalized intensity]
1,GAGACCCATTTTGGACTTTGACCTCCAAAAGCCTAGGGAGATTAGAGTATCGGTCGA,10.7
2,CCCACAGAGGGGGTTTGTTTTTTGCCCTTTGCCTAGGGAGATTAGAGTATCGGTCGA,4.6
3,AGAAATCCACACAGCACTGACCTTTGAGAGGCCTAGGGAGATTAGAGTATCGGTCGA,4.92
4,AAGCAATGGCTACCAAGGAGTGGACTGTTCGCCTAGGGAGATTAGAGTATCGGTCGA,1.7
5,GAAGGAGCACCAATGACCTTTGACCCTTCTGCCTAGGGAGATTAGAGTATCGGTCGA,11.1
6,GTCTTGAGCGCAAATGATCAAAGGTCGGTTGCCTAGGGAGATTAGAGTATCGGTCGA,5.6
7,TTTTCTTGGACTTTGGTCATCCTTTACTTTGCCTAGGGAGATTAGAGTATCGGTCGA,6.04
8,GGAGACCACTGGTGTAAGCTCTGGAGTCCAGCCTAGGGAGATTAGAGTATCGGTCGA,0.767
9,TATCAGTGTTGACCTCTGGACCTCATCTTCGCCTAGGGAGATTAGAGTATCGGTCGA,5.36
10,GGATAATGTGCCCTTTGTACCTGGGGCAAAGCCTAGGGAGATTAGAGTATCGGTCGA,5.03
11,CCTTGCTATGGAGTGGACTTTGGCTTATGCGCCTAGGGAGATTAGAGTATCGGTCGA,6.18
12,ATTGGCCCTTTGACCTTTAATCAAGGGCTGGCCTAGGGAGATTAGAGTATCGGTCGA,5.08
13,CTCAGTCATACCACATGGATGGATTCAGATGCCTAGGGAGATTAGAGTATCGGTCGA,0.259
14,TTTGCTCCAGTTCCCAATAATTTCCTTATCGCCTAGGGAGATTAGAGTATCGGTCGA,-0.628
15,AAGCAAACAAAACACGGACTTTGAAGCTCCGCCTAGGGAGATTAGAGTATCGGTCGA,1.95
16,TGAGACATTTTGTCTTTTCTCCCCTGACTAGCCTAGGGAGATTAGAGTATCGGTCGA,2.63
17,CAGAAAAATGGAGCAGCTCTGTATTGAGATGCCTAGGGAGATTAGAGTATCGGTCGA,-0.99
18,TCCTGGAACTCTGACCTTTGCCCCCAGCCTGCCTAGGGAGATTAGAGTATCGGTCGA,9.67
